Calls of active or inactive are those of the source. Rule for the calls: active = hit-call score of the fitted dose curve at least 0.9, where 1 is the maximum; inactive = score below 0.9.
Molecular target: Nuclear respiratory factor 1 (Homo sapiens) (UniProt Q16656)
Test: ATG_NRF1_CIS: Attagene CIS-FACTORIAL HepG2 Assay for human Nuclear Respiratory Factor 1 (NRF1) Orphan Gene (AID 2282987)
Conditions: HepG2 NRF1 cis-element reporter, Attagene multiplex; actives raise or lower the signal
How it was run: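 Human hepatoma HepG2 cells carrying transfected promoter-regulated reporter units were incubated with test chemicals for 24 h. Reporter transcripts were measured by RT-PCR plus capillary electrophoresis, and endpoints derived by bidirectional fitting with DMSO as baseline.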

Nuclear respiratory factor 1 (Homo sapiens), sequence (Q16656 whole entry, looked up): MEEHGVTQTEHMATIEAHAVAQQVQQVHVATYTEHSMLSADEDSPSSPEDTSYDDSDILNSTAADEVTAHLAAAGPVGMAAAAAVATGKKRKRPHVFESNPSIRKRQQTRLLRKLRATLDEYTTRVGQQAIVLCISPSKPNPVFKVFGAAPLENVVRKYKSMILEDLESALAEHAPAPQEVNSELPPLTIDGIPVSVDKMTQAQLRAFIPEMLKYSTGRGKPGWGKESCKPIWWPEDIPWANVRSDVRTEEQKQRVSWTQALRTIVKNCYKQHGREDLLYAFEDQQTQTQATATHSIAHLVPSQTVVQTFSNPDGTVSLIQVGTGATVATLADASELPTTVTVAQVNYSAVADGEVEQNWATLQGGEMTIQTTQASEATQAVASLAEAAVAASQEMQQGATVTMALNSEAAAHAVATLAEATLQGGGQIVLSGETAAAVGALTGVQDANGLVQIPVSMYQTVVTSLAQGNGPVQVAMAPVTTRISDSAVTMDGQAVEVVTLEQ

Row | Compound | outcome
1 | IC(I)I | inactive
2 | CC1(C)O[C@@H]2C[C@H]3[C@@H]4CCC5=CC(=O)C=C[C@]5(C)[C@@]4(F)[C@@H](O)C[C@]3(C)[C@]2(C(=O)CO)O1 | inactive
3 | O=C(Nc1ccc([N+](=O)[O-])cc1)Nc1ccc([N+](=O)[O-])cc1 (tested in a mixture with another compound) | inactive
4 | Cc1ccc(S(=O)(=O)Oc2ccc(N=Nc3ccc(-c4ccc(N=Nc5c(O)ccc6cc(S(=O)(=O)O)cc(S(=O)(=O)O)c56)c(C)c4)cc3C)cc2)cc1 | inactive
5 | CCCCCCCCCCCCN1CCCCCC1=O | inactive
6 | CC1(C)C2=CCCC(C)(C)[C@]23CC[C@H]1C3 | inactive
7 | CCCCCCC(C)Nc1ccc(Nc2ccccc2)cc1 (configuration not stated) | inactive
8 | CCOC(=O)c1ccc(N)cc1 | inactive
9 | CC(C=O)Cc1ccc(C(C)(C)C)cc1 (configuration not stated) | inactive

Test system: not listed separately
Test: ATG_NFI_CIS: Attagene CIS-FACTORIAL HepG2 Assay for human Nuclear Factor I (NFI) (AID 2282989)
Conditions: HepG2 cis-regulatory reporter, NFI response element transcription; actives raise or lower the signal
How it was run: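 Transfected HepG2 liver cells, exposed 24 h, supplied total RNA for oligo(dT) reverse transcription and reporter-specific PCR. Labelled, HpaI-cut fragments were sized by capillary electrophoresis; DMSO set the baseline for bidirectional fitting.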

Row | Compound | outcome | AC50
10 | C=CC(C)C#N (configuration not stated) | inactive | 
11 | CCCCC(CC)COC(=O)c1ccc(O)cc1 (configuration not stated) | inactive | 
12 | CCOC(=O)[C@@H](C)Oc1ccc(Oc2nc3ccc(Cl)cc3o2)cc1 | inactive | 
13 | CC(C)(C)OC(=O)c1ccc(O)cc1 | inactive | 
14 | COc1cc(Cl)c(OC)cc1N | inactive | 
15 | CN(C)CCOc1ccc(/C(=C(/CCCl)c2ccccc2)c2ccccc2)cc1 | inactive | 
16 | O=[N+]([O-])c1ccc(O)cc1C(F)(F)F |  | 69.4 µM (active)
17 | CCOC(=O)CC(C)O (configuration not stated) | inactive | 
18 | COC(=O)c1ccc(OC)cc1 | inactive | 
19 | CCC(Cl)C(Cl)C(Cl)CC(Cl)C(Cl)C(C)Cl (configuration not stated) | inactive | 
20 | COC(C)(C)CC(C)=O | inactive | 
21 | CC(=O)O[C@H]1C[C@@H]2CC[C@@]1(C)C2(C)C | inactive | 
22 | O=C(Nc1ccc2c(c1)Cc1ccccc1-2)C(F)(F)F | inactive | 
23 | CC(=O)O[C@@H]1C[C@@H]2CC[C@@]1(C)C2(C)C | inactive | 
24 | NCC1CCCC(CN)C1 (configuration not stated) | inactive | 
25 | CCCCCCCCSCCO | inactive | 
26 | CCCCCCC(O)CCCCCCCCCCC(=O)O (configuration not stated) | inactive | 
27 | CC1C2CC(CC2C2CCCC(O)C2)C1(C)C (configuration not stated) | inactive | 
28 | CCCCCCCCCCCC(=O)OC[C@@H](O)[C@H]1OC[C@H](O)[C@H]1O | inactive | 

Row | Compound | outcome | AC50
29 | CCc1cc(C(C)(C)C)c(O)c(C(C)(C)C)c1 |  | 54 µM (active)
30 | C=CC(C)(O)CCC=C(C)C (configuration not stated) | inactive | 
31 | CCOC(=O)CN | inactive | 
32 | CCC1(c2ccccc2)C(=O)NCNC1=O | inactive | 
33 | CCc1cc(Cc2cc(CC)cc(C(C)(C)C)c2O)c(O)c(C(C)(C)C)c1 |  | 13.5 µM (active)
34 | CC1(C)C(=O)N(Cl)C(=O)N1Br | inactive | 
35 | Cc1cc(C)nc(NS(=O)(=O)c2ccc(N)cc2)n1 | inactive | 
36 | Cc1cc(=O)oc2cc(N(C)C)ccc12 | inactive | 
37 | CSc1c(Cl)c(Cl)c(Cl)c(Cl)c1Cl |  | 154 µM (active)
38 | C=C1CC[C@H](O)C/C1=C/C=C1\CCC[C@]2(C)[C@@H]([C@H](C)/C=C/[C@H](C)C(C)C)CC[C@@H]12 | inactive | 
39 | IC(I)I | inactive | 
40 | CC1(C)O[C@@H]2C[C@H]3[C@@H]4CCC5=CC(=O)C=C[C@]5(C)[C@@]4(F)[C@@H](O)C[C@]3(C)[C@]2(C(=O)CO)O1 | inactive | 
41 | O=C(Nc1ccc([N+](=O)[O-])cc1)Nc1ccc([N+](=O)[O-])cc1 (tested in a mixture with another compound) | inactive | 
42 | Cc1ccc(S(=O)(=O)Oc2ccc(N=Nc3ccc(-c4ccc(N=Nc5c(O)ccc6cc(S(=O)(=O)O)cc(S(=O)(=O)O)c56)c(C)c4)cc3C)cc2)cc1 | inactive | 
43 | CCCCCCCCCCCCN1CCCCCC1=O | inactive | 
44 | CC1(C)C2=CCCC(C)(C)[C@]23CC[C@H]1C3 | inactive | 
45 | CCCCCCC(C)Nc1ccc(Nc2ccccc2)cc1 (configuration not stated) | inactive | 
46 | CCOC(=O)c1ccc(N)cc1 | inactive | 
47 | CC(C=O)Cc1ccc(C(C)(C)C)cc1 (configuration not stated) | inactive | 

— PubChem BioAssay (EPA / NIEHS)
